In the library only some 3.1% were active in any assay of this set; here they are far more common.
ALOX12 inhib: qHTS Assay for Inhibitors of 12-hLO (12-human lipoxygenase) | AID 1452, 2008 | actives 0.12% (n = 150,000) | purified 12-hLO, xylenol orange hydroperoxide absorbance | Potency, µM (doses to about 57.1 µM), without a hit: at the top dose activity change, negative = inhibition, most hits filed as inhibitors | Polyunsaturated fatty acid lipoxygenase ALOX12 (Homo sapiens), P18054; further: potency means the concentration at half of the fitted maximal effect; nearly all actives have a fitted effect of over 55% in size
Target sequence (P18054 whole entry, looked up): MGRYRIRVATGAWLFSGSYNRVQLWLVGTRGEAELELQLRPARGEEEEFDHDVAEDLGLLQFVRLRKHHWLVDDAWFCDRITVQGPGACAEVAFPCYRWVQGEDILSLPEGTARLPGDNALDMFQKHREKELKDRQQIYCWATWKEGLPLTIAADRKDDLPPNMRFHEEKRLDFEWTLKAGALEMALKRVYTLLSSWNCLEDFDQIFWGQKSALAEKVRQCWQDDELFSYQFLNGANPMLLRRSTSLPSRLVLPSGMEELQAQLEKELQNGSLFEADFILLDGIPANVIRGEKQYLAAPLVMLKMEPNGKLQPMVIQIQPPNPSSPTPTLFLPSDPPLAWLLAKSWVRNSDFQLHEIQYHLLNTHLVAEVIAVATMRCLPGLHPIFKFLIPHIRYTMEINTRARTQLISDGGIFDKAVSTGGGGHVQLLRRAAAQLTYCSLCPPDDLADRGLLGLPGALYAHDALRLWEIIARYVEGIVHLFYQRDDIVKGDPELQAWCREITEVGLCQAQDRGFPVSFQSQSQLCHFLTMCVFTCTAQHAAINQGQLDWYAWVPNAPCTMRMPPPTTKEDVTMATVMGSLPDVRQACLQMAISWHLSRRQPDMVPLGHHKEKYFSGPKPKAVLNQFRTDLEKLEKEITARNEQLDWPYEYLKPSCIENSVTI
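Hydroperoxide output read as Fe(III)-xylenol orange absorbance, 573-to-405 nm ratio, after 30 min reaction with 40 uM arachidonic acid. Enzyme: 150 nM purified human 12hLO, 15 min compound preincubation; 25 mM Hepes pH 7.0, room temperature.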
15-hLO-2 inh: qHTS Assay for Inhibitors of 15-hLO-2 (15-human lipoxygenase 2); purified 15hLO-2, xylenol orange hydroperoxide absorbance; Potency, µM (doses to about 57.1 µM), inactives show at the top dose activity change, negative = inhibition, actives largely listed as inhibitors; actives 0.56% (n = 110,000); AID 881, 2007; further: potency means the concentration at half of the fitted maximal effect; nearly all actives have a fitted effect of over 60% in size
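Purified human 15hLO-2 (50 nM) preincubated 15 min with compound, then 45 uM arachidonic acid for 90 min at RT in 25 mM Hepes pH 7.5, 0.01% Triton X-100. Hydroperoxide detected by Fe-xylenol orange; 573/405 nm absorbance ratio.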
PNC assembly inh: High Content Assay for Compounds that inhibit the Assembly of the Perinucleolar Compartment; actives 3.1% (n = 140,000); activity change (PNC), negative = inhibition, % at 10 µM; PC3M PTB-GFP, PNC prevalence imaging, 16 h; stronger effect = lower value;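 active means readout at or below -70, meaning at least 70% loss of cells showing the perinucleolar compartment, a nuclear body marking cancer cells; inconclusive means readout between -30 and a set limit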;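 further: plate controls were DMSO wells for no effect and camptothecin positive control wells for full effect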
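PC3M cells stably expressing PTB-GFP, 750–1000 cells/well, treated 16 h at 37 °C with compound (23 nl of library stock), in duplicate. After paraformaldehyde fixation and Hoechst stain, imaged at 20x; PNC prevalence scored by image analysis.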
The depositor's hits bear a star; u = inconclusive; x = not tested or not shown; [ ] = dose if it differs, or a comment. Unless noted, the call rests on the fitted dose curve; in most records, active means well fitted curve in the direction sought with a large enough effect; inconclusive means small, poorly fitted or top-dose-only effect, or another doubt; inactive means no such curve, though single readings can be large; an effect the other way counts as inactive or inconclusive. Unless noted, on the % scale 0 is the no-effect control and ±100 the full control effect.

SMILES	ALOX12 inhib	15-hLO-2 inh	PNC assembly inh
CCCCCn1ccc(=N)cc1	-9%	-25%	-84*
Cc1nc(=O)c(-c2ccccc2)c(C)n1-c1cccc(C(=O)O)c1	-8%	1%	-101*
N#C/C(=C\c1ccc(O)c(O)c1)C(=O)c1ccc(O)c(O)c1	u	-29%	x
COc1ccc(NC(=O)C2CCN(S(=O)(=O)c3ccc(OC)c(OC)c3)CC2)c(OC)c1	-3%	-5%	-121*
Cc1cc(C)c2c(-n3cccc3)nn(C)c2n1	7%	4%	-109*
Cc1nnc2n1NC(c1ccc(Cl)cc1)C(C(=O)N1CCC(C)CC1)S2 (centres undefined)	-2%	0%	-112*
COC(=O)Nc1nc(C)c(C(=O)c2ccccc2)s1	-1%	-7%	u
C[C@@H]1O[C@H](O[C@@H]2[C@@H](Oc3cc(O)c4c(c3)O[C@H](c3ccc(O)cc3)CC4=O)O[C@@H](CO)[C@@H](O)[C@H]2O)[C@@H](O)[C@H](O)[C@@H]1O	-5%[25.6 µM]	2%[25.6 µM]	x
CC(CN(C)C)NC(=O)c1ccc(-n2c(=O)c(=O)[nH]c3ccccc32)cc1 (centres undefined)	-5%	x	x
Cn1c(SCc2ccc(Br)cc2)nnc1-c1cccs1	-7%	2%	0
CC(=O)N1CCc2c(sc3c2c(=O)n(-c2ccccc2)c(=O)n3Cc2ccccc2Cl)C1	-1%	x	-114*
Cc1ccc(OCC(=O)NCc2cccs2)cc1	1%	0%	u
COc1cc(NC(=S)NC2CC2)c(OC)cc1Cl	3%	x	u
CC(=O)c1c(N2CCCCC2)nc(=O)n(-c2ccccc2)c1C	3%	-4%	u
O=C(CN1CCC(O)(c2ccc3c(c2)OCO3)CC1)N1CCOCC1	-3%	-1%	-19
CCN(CC)c1ccc(C2C(C(=O)OC(C)C)C(=O)CC(C)(O)C2C(=O)OC(C)C)cc1 (centres undefined)	-3%	2%	-113*
O=C(NN=C1CCCCC1)NC1CCCCC1	-1%	x	u
O=c1ccc2c(OCCCCc3ccccc3)c3ccoc3cc2o1	-4%	-9%	x
O=C(c1cccc(F)c1)N1CCC2(CCCN(c3ncccn3)C2)CC1	-1%	2%	x
Cc1ccc(C)c(NS(=O)(=O)c2ccc(OCC(=O)NCc3ccco3)cc2)c1	2%	8%[2.29 µM]	-90*
O=C(N/N=C(\c1ccccc1)c1cccnc1)C(O)(c1ccccc1)c1ccccc1	-2%	5%	-92*
COc1ccc2c(c1)sc(N)[n+]2Cc1cc(C)cc2cccnc12	2%	x	u
O=c1oc2ccccc2cc1-c1nc2ccccc2o1	4%	-6%	70
CCCn1c(C)nc2c(N(C)CCN(C)C)nc(C)nc21	-4%	13%	x
COC(=O)C1=C(C)C(c2cccs2)NC(=O)N1C (centres undefined)	2%	x	-100*
SMILES	ALOX12 inhib	15-hLO-2 inh	PNC assembly inh
CC(=O)Nc1ccc(N2CCN(C(C)=O)CC2)cc1	-7%	-7%	26
O=C(c1ccc(Cc2nc3ccccc3[nH]2)cc1)N1CCCCC1	-1%	x	x
CCN1CCCC1CNC(=O)c1ccc(-n2c(=O)c(=O)[nH]c3ccccc32)cc1 (centres undefined)	-2%	x	x
O=C(Nc1nc2ccc(S(=O)(=O)N3CCCC3)cc2s1)C1CCCCC1	0%	-9%	-108*
COc1cc2c(C(=O)NCc3ccc4c(c3)OCO4)cn(CC(C)C)c(=O)c2cc1OC	2%	2%	-113*
COC(=O)[C@@]1(Cc2ccc(OC)cc2)[C@H]2c3cc(C(=O)N(C)C)n(Cc4ccc(C)o4)c3C[C@H]2CN1C(=O)c1ccccc1	-19%	u	x
c1cncc(-c2cc(-c3cc(-c4cccnc4)n[nH]3)[nH]n2)c1	-3%[11.4 µM]	-6%[11.4 µM]	x
CC1(C)CO[C@H](CC(=O)O)CN1	-1%	26%	x
COc1ccc(NC(=O)N2CCCC3(CCN(C(=O)c4cccc(F)c4)CC3)C2)cc1	-3%	2%	x
CC(C)NC(=O)N1CCCC2(CCN(C(=O)c3cc(C(F)(F)F)cc(C(F)(F)F)c3)CC2)C1	-4%	1%	x
CN1CSC2=C(C#N)C(c3cccc(OCc4ccccc4)c3)CC(=O)N2C1 (centres undefined)	-6%	u	27
CC1CC(C)CN(C(=O)COC(=O)CNS(=O)(=O)/C=C/c2ccccc2)C1 (centres undefined)	0%	-8%	-26
CN(C)c1ncc2ncc(=O)n(CCC#N)c2n1	-4%	-13%	x
COC(=O)N1CCC2(CCN(Cc3nccs3)CC2)CC1	0%	3%	x
O=C(O)c1cc(N=Cc2ccccc2O)cc(C(=O)O)c1	-3%[11.4 µM]	2%[11.4 µM]	x
CNc1ccc(Br)cc(C(=O)/C=C/c2cc(OC)ccc2OC)c1=O	-28%	x	18
O=C1S/C(=C\c2ccc(N3CCOCC3)o2)C(=O)N1Cc1c(F)cccc1Cl	-20%	6.3µM*	28
CCOC(=O)c1cc(NC(=O)N(C(C)C)C(C)C)c(C)nc1C	-2%	-3%	37
COC(=O)CC1C(C)(C)C(=O)C2CC3=C(CC[C@]4(C)C3=CC(=O)OC4c3ccoc3)[C@@]1(C)C2=O (some centres undefined)	4%	3%	x
CC[C@H](Cc1c(I)cc(I)c(N)c1I)C(=O)O	-2%[25.6 µM]	-9%[25.6 µM]	x
Clc1cc2c(c(Cn3cnc4ccccc43)c1)OCOC2	2%	x	-100*
CS(=O)(=O)N1CCC2(CCN(Cc3nccs3)CC2)CC1	1%	4%	x
C/C(C[n+]1ccccc1)=N\N=C(N)N	-2%[11.4 µM]	4%[11.4 µM]	x
O=C(NCc1ccc(F)cc1)N[C@@H](Cc1ccccc1)C(=O)O	-4%	-3%	-127*
CCCC[C@@H]1C[C@H]1C(NC(=O)c1cccs1)c1ccccc1C(F)(F)F (some centres undefined)	0%	12%	x
SMILES	ALOX12 inhib	15-hLO-2 inh	PNC assembly inh
N#Cc1cc(Oc2cccnc2)c(Oc2cccnc2)cc1C#N	7%	0%	-111*
O=C(CSCC(=O)N1CCN(c2ccccc2)CC1)Nc1nc(-c2ccc(Cl)s2)cs1	-9%	-7%	-108*
CC(C)NC(=O)NC(=O)COC(=O)c1ccccc1F	0%	x	-115*
Clc1cccc(-c2cc3nc4c(c(N5CCOCC5)n3n2)CCCC4)c1	7%	19%	16
Cc1nc2cnc(Oc3ccccc3)nc2n(CCC#N)c1=O	-1%	7%	x
c1ccc([C@@H]2CN3CCSC3=N2)cc1	u	3%[25.6 µM]	x
CCn1c(COc2ccccc2)nnc1SCC(=O)C(C)(C)C	-2%	-4%	-97*
COc1ccc(CCN2C(=O)CC(Nc3ccc(N4CCOCC4)cc3)C2=O)cc1OC (centres undefined)	u	25µM*	11
Cc1ccccc1OCCCC(=O)Nc1ccccc1C(F)(F)F	1%	-8%	63
Cc1cccc(-n2c(SCC(=O)Nc3ncc(Cl)cc3Cl)nc3ccccc32)c1	1%	x	-108*
c1ccncc1	-1%	-5%	x
Cc1ccc(N(CC(=O)NCc2ccncc2)S(C)(=O)=O)cc1Cl	-4%	2%	-84*
